For two sequences, binding signal results are on record in publication PMC7862700, “An all-to-all approach to the identification of sequence-specific readers for epigenetic DNA modifications on cytosine”.

What all share (assay): DAPPL (digital affinity profiling via proximity ligation, sequencing); 10 mM Tris-HCl pH 7.5, 50 mM NaCl, 1 mM DTT, 4% glycerol, room temperature, 30 min; GST-TFs on glutathione beads, 16-mer random dsDNA library, 0.1% formaldehyde crosslink after washing; high values mean tight binding
Holding throughout (conditions): protein: recombinant; tags: N-terminal GST; dsDNA, one strand shown

One test has as its target T1, FLI1 (Homo sapiens, UniProt Q01543 1-452).
T1 sequence: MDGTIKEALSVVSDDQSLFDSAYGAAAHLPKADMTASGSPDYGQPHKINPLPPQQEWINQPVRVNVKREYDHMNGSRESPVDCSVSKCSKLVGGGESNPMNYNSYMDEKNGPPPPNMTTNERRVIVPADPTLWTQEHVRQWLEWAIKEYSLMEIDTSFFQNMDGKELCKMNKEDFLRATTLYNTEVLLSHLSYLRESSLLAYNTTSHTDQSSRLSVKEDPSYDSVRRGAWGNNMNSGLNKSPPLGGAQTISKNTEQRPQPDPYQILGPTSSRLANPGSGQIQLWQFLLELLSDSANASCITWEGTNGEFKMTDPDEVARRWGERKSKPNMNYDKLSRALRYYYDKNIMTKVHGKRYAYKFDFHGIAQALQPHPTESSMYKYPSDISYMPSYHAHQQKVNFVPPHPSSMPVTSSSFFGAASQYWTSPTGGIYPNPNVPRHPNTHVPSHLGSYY
The essentials: (§1)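 Binding signal is given per hexamer as its read frequency for a factor divided by its frequency in the tag-only sample. GST-fused human transcription factors were expressed in yeast, captured on glutathione beads, barcoded with DNA and pooled with that sample, then incubated with 200 nmole of a 16-mer random double-stranded DNA library in Tris/NaCl/DTT/glycerol buffer for 30 min at room temperature. The pools were then washed, crosslinked, proximity-ligated, amplified by PCR and sequenced on an Illumina NextSeq500.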

The next test has as its target T2, ELK1 (Homo sapiens, UniProt P19419 1-428).
T2 sequence: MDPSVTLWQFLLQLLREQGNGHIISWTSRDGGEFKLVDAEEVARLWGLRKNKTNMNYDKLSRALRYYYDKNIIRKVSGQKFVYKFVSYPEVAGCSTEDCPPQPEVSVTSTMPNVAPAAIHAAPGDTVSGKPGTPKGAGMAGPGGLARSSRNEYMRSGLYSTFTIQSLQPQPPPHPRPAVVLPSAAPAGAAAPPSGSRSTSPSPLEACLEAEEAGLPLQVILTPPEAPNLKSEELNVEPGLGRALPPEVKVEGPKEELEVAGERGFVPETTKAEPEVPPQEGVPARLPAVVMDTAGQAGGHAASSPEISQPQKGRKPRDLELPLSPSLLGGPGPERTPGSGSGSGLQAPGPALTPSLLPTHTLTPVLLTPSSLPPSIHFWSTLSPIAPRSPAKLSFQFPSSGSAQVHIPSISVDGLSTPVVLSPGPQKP
The method in brief: as §1

The target in the next test is T3, GABPA (Homo sapiens, UniProt Q06546 1-454).
T3 sequence: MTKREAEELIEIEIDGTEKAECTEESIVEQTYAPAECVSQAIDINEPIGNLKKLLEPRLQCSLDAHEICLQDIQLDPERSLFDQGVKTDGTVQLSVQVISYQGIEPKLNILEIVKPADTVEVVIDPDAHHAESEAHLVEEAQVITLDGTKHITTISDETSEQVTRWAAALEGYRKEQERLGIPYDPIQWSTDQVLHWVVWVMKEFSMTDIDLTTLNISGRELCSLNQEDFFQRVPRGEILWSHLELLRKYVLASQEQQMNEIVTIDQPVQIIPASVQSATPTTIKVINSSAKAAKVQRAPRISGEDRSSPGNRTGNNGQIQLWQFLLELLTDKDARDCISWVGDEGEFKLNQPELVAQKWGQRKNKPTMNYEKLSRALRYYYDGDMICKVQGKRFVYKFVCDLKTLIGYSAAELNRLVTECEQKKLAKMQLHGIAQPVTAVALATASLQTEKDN
The essentials: as §1

The next test addresses T4, ERG (Homo sapiens, UniProt P11308 1-479).
T4 sequence: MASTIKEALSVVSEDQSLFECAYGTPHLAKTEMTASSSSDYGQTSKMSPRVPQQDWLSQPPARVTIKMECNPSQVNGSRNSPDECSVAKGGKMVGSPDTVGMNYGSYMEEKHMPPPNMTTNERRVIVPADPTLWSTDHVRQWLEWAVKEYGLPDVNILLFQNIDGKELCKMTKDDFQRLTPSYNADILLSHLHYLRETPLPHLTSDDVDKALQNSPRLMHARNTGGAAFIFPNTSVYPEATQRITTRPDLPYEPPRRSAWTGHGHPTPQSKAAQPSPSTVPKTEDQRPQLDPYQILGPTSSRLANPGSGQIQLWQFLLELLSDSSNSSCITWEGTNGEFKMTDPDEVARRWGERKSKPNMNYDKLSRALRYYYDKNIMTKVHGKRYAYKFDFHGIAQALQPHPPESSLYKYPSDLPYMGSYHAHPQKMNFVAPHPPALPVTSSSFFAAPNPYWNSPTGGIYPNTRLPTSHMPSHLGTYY
The essentials:
as §1

The next test concerns the target ELF1 (Homo sapiens, UniProt P32519 1-619). The essentials: as §1
In another test the target is T5, EHF (Homo sapiens, UniProt Q9NZC4 1-300).
T5 sequence: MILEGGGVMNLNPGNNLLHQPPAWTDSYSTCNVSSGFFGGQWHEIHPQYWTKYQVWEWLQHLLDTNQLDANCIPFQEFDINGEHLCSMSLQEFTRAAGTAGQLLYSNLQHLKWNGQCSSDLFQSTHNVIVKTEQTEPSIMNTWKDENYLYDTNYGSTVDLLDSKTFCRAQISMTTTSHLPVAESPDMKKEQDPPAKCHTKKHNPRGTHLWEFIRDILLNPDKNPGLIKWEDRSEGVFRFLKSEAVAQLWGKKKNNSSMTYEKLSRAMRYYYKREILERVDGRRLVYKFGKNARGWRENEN
The essentials:
as §1

In a further test the target is SPI1 (Homo sapiens, UniProt P17947 1-270). The method in brief: as §1
For the next test, the target named is SPIB (Homo sapiens, UniProt Q01892 1-262). The method in brief:
as §1

The target in another test is T6, ELK3 (Homo sapiens, UniProt P41970 1-407).
T6 sequence: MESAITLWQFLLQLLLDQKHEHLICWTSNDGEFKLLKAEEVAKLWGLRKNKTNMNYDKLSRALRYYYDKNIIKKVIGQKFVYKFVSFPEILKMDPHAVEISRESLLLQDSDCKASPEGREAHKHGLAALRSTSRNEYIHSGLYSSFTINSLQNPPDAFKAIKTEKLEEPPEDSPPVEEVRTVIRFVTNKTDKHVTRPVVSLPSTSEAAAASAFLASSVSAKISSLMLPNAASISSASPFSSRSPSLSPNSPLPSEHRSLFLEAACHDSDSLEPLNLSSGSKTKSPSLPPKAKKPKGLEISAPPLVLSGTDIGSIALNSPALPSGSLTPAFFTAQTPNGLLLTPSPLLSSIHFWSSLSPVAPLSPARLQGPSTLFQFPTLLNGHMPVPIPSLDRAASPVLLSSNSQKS
The method in brief:
as §1

The target of a further test is T7, FEV (Homo sapiens, UniProt Q99581 1-238).
T7 sequence: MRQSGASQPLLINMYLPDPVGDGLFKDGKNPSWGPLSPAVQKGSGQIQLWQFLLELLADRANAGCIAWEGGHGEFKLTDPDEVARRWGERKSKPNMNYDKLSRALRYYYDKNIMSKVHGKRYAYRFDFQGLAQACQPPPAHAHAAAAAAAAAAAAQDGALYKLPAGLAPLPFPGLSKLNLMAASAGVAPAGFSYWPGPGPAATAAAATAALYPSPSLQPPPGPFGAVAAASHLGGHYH
The method in brief:
as §1

The target in a further test is ETV5 (Homo sapiens, UniProt P41161 1-510). The essentials: as §1
ETV5, sequence (P41161 whole entry): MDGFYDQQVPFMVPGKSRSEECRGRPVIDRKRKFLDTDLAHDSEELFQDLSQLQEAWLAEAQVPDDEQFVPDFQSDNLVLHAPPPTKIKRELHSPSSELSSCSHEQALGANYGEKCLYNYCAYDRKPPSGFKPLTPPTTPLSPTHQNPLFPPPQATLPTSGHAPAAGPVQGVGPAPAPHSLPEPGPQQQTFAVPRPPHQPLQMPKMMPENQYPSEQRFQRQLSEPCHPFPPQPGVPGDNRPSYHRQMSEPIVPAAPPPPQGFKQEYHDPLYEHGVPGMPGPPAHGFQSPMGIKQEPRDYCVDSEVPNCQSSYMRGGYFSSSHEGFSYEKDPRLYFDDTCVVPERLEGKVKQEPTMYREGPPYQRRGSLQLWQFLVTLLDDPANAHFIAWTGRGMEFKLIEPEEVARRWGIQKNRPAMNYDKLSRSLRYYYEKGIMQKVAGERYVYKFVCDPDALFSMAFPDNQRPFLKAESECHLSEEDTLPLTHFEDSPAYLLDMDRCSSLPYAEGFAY
For a further test, the target named is T8, SPIC (Homo sapiens, UniProt Q8N5J4 1-248).
T8 sequence: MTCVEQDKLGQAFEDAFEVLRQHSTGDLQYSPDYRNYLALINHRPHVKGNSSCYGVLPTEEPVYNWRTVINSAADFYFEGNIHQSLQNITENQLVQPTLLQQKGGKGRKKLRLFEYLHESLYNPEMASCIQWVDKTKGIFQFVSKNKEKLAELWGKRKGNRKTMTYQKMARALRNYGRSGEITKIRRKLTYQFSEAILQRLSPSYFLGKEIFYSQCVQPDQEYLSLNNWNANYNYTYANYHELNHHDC
The method in brief:
as §1

A further test concerns the target ELF4 (Homo sapiens, UniProt Q99607 1-663). The essentials: as §1
The target of another test is T9, ELK4 (Homo sapiens, UniProt P28324-2 1-405).
T9 sequence: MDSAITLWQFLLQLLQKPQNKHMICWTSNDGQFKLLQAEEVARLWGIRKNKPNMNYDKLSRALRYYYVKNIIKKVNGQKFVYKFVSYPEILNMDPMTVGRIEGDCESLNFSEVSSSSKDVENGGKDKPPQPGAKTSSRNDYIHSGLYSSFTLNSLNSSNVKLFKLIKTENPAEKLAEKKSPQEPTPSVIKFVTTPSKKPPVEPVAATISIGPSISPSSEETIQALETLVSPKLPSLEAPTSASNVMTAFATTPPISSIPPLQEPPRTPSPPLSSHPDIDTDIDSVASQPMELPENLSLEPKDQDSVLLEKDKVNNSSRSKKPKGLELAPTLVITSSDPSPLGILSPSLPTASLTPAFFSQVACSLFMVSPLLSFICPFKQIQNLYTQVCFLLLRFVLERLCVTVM
The essentials:
as §1

The next test addresses T10, ETV2 (Homo sapiens, UniProt O00321 1-342).
T10 sequence: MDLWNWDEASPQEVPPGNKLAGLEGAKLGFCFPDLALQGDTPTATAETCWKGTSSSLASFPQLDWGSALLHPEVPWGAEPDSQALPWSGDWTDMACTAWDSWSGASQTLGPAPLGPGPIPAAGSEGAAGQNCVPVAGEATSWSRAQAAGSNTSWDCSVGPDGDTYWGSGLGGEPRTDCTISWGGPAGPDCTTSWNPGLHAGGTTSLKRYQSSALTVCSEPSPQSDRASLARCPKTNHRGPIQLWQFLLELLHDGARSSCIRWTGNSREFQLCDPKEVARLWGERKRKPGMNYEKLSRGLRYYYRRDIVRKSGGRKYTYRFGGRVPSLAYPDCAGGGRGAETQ
The method in brief:
as §1

The next test deals with T11, ELF3 (Homo sapiens, UniProt P78545 1-371).
T11 sequence: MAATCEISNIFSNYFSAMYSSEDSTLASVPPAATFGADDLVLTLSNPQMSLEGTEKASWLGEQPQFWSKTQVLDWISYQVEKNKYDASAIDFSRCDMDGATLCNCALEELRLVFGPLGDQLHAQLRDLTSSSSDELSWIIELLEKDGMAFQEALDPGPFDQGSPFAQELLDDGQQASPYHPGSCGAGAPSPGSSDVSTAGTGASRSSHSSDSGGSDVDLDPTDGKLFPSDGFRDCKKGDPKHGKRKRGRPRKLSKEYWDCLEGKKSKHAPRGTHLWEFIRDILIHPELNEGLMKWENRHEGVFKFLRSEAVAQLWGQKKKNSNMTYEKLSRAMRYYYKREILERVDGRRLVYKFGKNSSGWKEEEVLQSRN
The essentials:
as §1

A further test concerns the target CRX (Homo sapiens, UniProt O43186 1-299). The method in brief: as §1
A further test addresses ETV1 (Homo sapiens, UniProt P50549 1-477). The essentials:
as §1

SPIB, sequence (Q01892 whole entry): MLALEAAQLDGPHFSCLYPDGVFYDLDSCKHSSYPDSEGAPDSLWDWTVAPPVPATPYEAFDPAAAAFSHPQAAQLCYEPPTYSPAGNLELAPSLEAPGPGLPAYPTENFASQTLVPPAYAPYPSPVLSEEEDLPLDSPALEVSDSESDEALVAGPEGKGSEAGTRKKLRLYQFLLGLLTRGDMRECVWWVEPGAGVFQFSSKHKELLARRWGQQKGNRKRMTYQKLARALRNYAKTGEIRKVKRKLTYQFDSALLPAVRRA
CRX, sequence (O43186 whole entry): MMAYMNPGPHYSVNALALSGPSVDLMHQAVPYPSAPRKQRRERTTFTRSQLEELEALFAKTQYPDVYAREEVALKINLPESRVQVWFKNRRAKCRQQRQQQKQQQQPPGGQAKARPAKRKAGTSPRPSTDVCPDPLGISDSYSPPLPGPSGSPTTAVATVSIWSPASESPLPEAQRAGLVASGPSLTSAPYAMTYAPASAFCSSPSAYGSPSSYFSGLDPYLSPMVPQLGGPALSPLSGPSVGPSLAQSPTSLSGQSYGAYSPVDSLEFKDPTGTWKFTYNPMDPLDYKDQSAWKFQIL
ELF1, sequence (P32519 whole entry): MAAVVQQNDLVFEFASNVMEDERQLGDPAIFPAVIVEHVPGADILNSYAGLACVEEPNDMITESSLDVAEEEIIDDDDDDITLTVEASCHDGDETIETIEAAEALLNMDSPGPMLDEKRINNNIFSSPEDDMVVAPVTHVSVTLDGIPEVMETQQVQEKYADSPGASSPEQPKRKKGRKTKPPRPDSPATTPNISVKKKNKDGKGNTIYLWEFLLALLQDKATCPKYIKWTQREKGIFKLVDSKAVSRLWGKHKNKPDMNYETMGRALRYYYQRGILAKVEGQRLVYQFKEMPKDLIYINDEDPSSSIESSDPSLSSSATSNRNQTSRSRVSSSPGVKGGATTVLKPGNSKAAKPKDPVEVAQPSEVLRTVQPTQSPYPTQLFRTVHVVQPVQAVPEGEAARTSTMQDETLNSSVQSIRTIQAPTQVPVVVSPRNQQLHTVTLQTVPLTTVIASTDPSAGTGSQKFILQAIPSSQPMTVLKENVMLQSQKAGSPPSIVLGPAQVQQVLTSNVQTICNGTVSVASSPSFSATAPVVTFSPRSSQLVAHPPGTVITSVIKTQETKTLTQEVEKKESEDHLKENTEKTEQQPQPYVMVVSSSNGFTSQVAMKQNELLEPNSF
ETV1, sequence (P50549 whole entry): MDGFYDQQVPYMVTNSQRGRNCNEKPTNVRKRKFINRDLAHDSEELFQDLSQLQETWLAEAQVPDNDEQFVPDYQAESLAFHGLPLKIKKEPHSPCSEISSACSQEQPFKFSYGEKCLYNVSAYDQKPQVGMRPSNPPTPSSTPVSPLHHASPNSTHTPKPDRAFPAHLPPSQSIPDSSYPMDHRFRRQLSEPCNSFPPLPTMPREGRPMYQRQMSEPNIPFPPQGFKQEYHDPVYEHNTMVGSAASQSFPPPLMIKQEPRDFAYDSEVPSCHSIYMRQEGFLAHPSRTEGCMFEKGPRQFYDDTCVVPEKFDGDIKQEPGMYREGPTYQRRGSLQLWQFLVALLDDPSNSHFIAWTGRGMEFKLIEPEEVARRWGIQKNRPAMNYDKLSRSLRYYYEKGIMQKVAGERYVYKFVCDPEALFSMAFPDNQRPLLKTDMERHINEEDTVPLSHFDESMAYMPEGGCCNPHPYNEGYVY
ELF4, sequence (Q99607 whole entry): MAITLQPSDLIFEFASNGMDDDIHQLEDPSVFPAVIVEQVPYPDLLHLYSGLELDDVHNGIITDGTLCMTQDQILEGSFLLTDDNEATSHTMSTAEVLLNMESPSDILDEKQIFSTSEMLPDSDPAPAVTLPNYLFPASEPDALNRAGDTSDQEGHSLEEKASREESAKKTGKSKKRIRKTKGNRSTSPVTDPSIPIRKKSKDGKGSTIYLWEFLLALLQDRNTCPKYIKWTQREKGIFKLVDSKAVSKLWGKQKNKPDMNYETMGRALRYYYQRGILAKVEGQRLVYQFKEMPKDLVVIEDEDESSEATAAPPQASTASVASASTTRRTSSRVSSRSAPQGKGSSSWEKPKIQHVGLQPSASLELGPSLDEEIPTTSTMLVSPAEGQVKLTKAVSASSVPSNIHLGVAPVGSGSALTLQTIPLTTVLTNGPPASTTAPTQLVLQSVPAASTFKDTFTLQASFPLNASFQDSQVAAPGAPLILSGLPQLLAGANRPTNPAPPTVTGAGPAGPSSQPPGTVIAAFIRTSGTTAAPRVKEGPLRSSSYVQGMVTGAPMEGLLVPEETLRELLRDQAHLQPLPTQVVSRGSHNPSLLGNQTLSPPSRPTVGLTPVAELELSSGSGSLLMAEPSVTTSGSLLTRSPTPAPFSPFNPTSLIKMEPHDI

As for TCACAT, the binding signal is 1.23 fold enrichment (6-mer frequency, TF over GST control) in the test with FLI1; 1.25 fold enrichment (6-mer frequency, TF over GST control) with ELK1; 1.23 fold enrichment (6-mer frequency, TF over GST control) with GABPA; 1.29 fold enrichment (6-mer frequency, TF over GST control) in the test with ERG; 1.32 fold enrichment (6-mer frequency, TF over GST control) with ELF1; 1.27 fold enrichment (6-mer frequency, TF over GST control) in the test with EHF. For the same sequence, the binding signal is 1.32 fold enrichment (6-mer frequency, TF over GST control) with SPI1; 1.19 fold enrichment (6-mer frequency, TF over GST control) with SPIB; 1.24 fold enrichment (6-mer frequency, TF over GST control) with ELK3; 1.28 fold enrichment (6-mer frequency, TF over GST control) in the test with FEV; 1.28 fold enrichment (6-mer frequency, TF over GST control) with ETV5; 1.11 fold enrichment (6-mer frequency, TF over GST control) in the test with SPIC. The binding signal with ELF4 is 1.15 fold enrichment (6-mer frequency, TF over GST control); in the test with ELK4, 1.17 fold enrichment (6-mer frequency, TF over GST control); with ETV2, 1.32 fold enrichment (6-mer frequency, TF over GST control); in the test with ELF3, 1.21 fold enrichment (6-mer frequency, TF over GST control); with CRX, 1.09 fold enrichment (6-mer frequency, TF over GST control); in the test with ETV1, 1.21 fold enrichment (6-mer frequency, TF over GST control).

In the case of ATCACA, the binding signal with FLI1 is 1.06 fold enrichment (6-mer frequency, TF over GST control); in the test with ELK1, 1.09 fold enrichment (6-mer frequency, TF over GST control); in the test with GABPA, 1.11 fold enrichment (6-mer frequency, TF over GST control); with ERG, 1.02 fold enrichment (6-mer frequency, TF over GST control); with ELF1, 1.13 fold enrichment (6-mer frequency, TF over GST control); with EHF, 1.04 fold enrichment (6-mer frequency, TF over GST control). The binding signal was 1.06 fold enrichment (6-mer frequency, TF over GST control) with SPI1; 1.02 fold enrichment (6-mer frequency, TF over GST control) with SPIB; 1.13 fold enrichment (6-mer frequency, TF over GST control) with ELK3; 1.11 fold enrichment (6-mer frequency, TF over GST control) with FEV; 1.13 fold enrichment (6-mer frequency, TF over GST control) with ETV5; 1.09 fold enrichment (6-mer frequency, TF over GST control) with SPIC. Moreover, the binding signal in the test with ELF4 is 1.1 fold enrichment (6-mer frequency, TF over GST control); in the test with ELK4, 1.02 fold enrichment (6-mer frequency, TF over GST control); in the test with ETV2 it was 1.25 fold enrichment (6-mer frequency, TF over GST control); with ELF3 it was 1.15 fold enrichment (6-mer frequency, TF over GST control); with CRX, 1.16 fold enrichment (6-mer frequency, TF over GST control); with ETV1, 1.04 fold enrichment (6-mer frequency, TF over GST control).
